Source: PubChem BioAssay (NCI)
This is part of a sample that, as a whole, favours compounds with a hit. Of some 79,000 tested, about 15% had one in any assay. Cut-off read from the data, not from the text of the source: active = growth inhibition above about 70%; inactive = the rest.

Tests used:
[1] = NCI Yeast Anticancer Drug Screen. Data for the rad50 strain (AID 155);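 note: 0% = growth of vehicle-only cultures of the same strain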; settings: S. cerevisiae rad50 strain growth inhibition; at 50.0 µM; stronger effect = higher value
How it was run: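 Cells are treated with compound, grown, and their growth is then scored against vehicle-only cultures of the same repair-deficient yeast strain.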

[2] = NCI Yeast Anticancer Drug Screen. Data for the mec2-1 strain (AID 157); settings: S. cerevisiae mec2-1 strain, at 50.0 µM, stronger effect = higher value
How it was run: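 Each compound was tested on mec2-1 yeast, a strain altered in DNA damage repair or cell cycle control. Growth inhibition is reported relative to vehicle.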

[3] = NCI Yeast Anticancer Drug Screen. Data for the sgs1 mgt1 strain (AID 161);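 note: 0% = growth of cultures given vehicle only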; settings: S. cerevisiae sgs1 mgt1 strain, at 50.0 µM, stronger effect = higher value
How it was run: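 Read-out: growth inhibition vs vehicle controls. Cells: mutant yeast strain deficient in DNA damage repair.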

[4] = NCI Yeast Anticancer Drug Screen. Data for the cln2 rad14 strain (AID 165);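 note: 0% = growth equal to vehicle treated cultures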; settings: S. cerevisiae cln2 rad14 strain, at 50.0 µM, stronger effect = higher value
How it was run: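 Test compounds were added to cln2 rad14 yeast cultures; inhibition of growth was then determined by comparison with vehicle treatment.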

[5] = NCI Yeast Anticancer Drug Screen. Data for the bub3 strain (AID 167); settings: S. cerevisiae bub3 mutant strain, at 50.0 µM, stronger effect = higher value
How it was run: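 Part of a panel of yeast mutants defective in DNA damage repair or cell cycle regulation. Each strain is grown with compound, and inhibition is calculated relative to solvent-treated cultures.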

[6] = NCI Yeast Anticancer Drug Screen. Data for the mlh1 rad18 strain (AID 175); settings: S. cerevisiae mlh1 rad18 strain growth inhibition; at 50.0 µM; stronger effect = higher value
How it was run: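 Inhibition values reflect reduced growth of mutant yeast versus vehicle-treated controls following compound exposure; the mutations affect DNA damage repair.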

Measured: growth inhibition

CCNC1(C(N)=O)CCN(Cc2ccccc2)CC1
inactive: [1] -14.6% | [2] -55.8% | [3] -31.1% | [4] 5.1% | [5] -30.4% | [6] -22.7%

CCOC(=O)C(=CN1C/C(=C/C(C)=C/c2ccccc2)SC1=S)C(=O)OCC
inactive: [1] -12.1% | [2] 28.9% | [3] 11.7% | [4] -20.9% | [5] 17.9% | [6] 4.85%

Cc1ccc(C(=O)CC2=NC3NN(c4ccccc4)C(=O)C3=C2CC(=O)c2ccc(C)cc2)cc1 (stereo not given)
inactive: [1] 38% | [2] 2.4% | [3] 4.55% | [4] -13.1% | [5] -9.05% | [6] 45.3%

CCOC(=O)c1cc2c(nc1C)-c1cc(Cl)ccc1OC2OCc1ccccc1 (stereo not given)
inactive: [1] -1.65% | [2] -3% | [3] -21.6% | [4] -3.55% | [5] -12.2% | [6] 4.3%

Cc1ccc(C(=O)NNC(=O)c2ccc3ccccc3c2)cc1
inactive: [1] -15.4% | [2] -19.4% | [3] 7% | [4] 10.2% | [5] -16.6% | [6] -12.9%

Nc1c(Cl)ncnc1Nc1cccc(C(F)(F)F)c1
inactive: [1] 9.9% | [2] 38.4% | [3] 53.1% | [4] 10.1% | [5] 41.6% | [6] 66.5%

O=C1CCCCC1COCC1CCCCC1=O (stereo not given)
inactive: [1] -4.8% | [2] 2.65% | [3] -2.15% | [4] -17.6% | [5] 5.25% | [6] -21.4%

CCCCCCCCCCCC[Si](c1ccccc1)(c1ccccc1)c1ccccc1
inactive: [1] 9.3% | [2] 6.2% | [3] 26.1% | [4] 22.9% | [5] 1% | [6] 24.5%

O=COC1CC2CC1c1ccccc12 (stereo not given)
inactive: [1] 4.8% | [2] -9.7% | [3] -1.7% | [4] -7.8% | [5] -3.85% | [6] 6.8%

Cc1ccc(NC(=O)CCCC(=O)CC(=O)c2ccc(Br)cc2)cc1
inactive: [1] -0.4% | [2] -14.9% | [3] -40.4% | [4] -26.2% | [5] -12.2% | [6] -24.6%

CC(C(=O)O)[C@H]1CC[C@H]2[C@@H]3CCC4=CC(=O)CC[C@]4(C)[C@H]3CC[C@]12C (stereo not given in full)
inactive: [1] -3.5% | [2] -5.7% | [3] 7.15% | [4] -46.9% | [5] 2.5% | [6] -10.2%

CN(C(=O)C(Cl)Cl)c1ccc(-c2csc(Cc3ccccc3)n2)cc1
inactive: [1] 38.7% | [2] 6.3% | [3] 1.05% | [4] 7.05% | [5] 34.8% | [6] 28.2%

CCC(c1ccc(OCC(=O)N2CC2)cc1)C(CC)c1ccc(OCC(=O)N2CC2)cc1 (stereo not given)
inactive: [1] 11.8% | [2] 10.3% | [3] 13.5% | [4] 17.8% | [5] -0.35% | [6] 1.75%

N#CC(=O)Nc1ccc(Cl)c(Cl)c1
inactive: [1] -18.6% | [2] -11.2% | [3] -14.6% | [4] -76.6% | [5] -2.15% | [6] 0.4%

N#CC(C#N)=NNc1ccc2cn[nH]c2c1
inactive: [1] -11.1% | [2] 28.2% | [3] 2.7% | [4] -21.1% | [5] -39.5% | [6] -1.95%

O=[N+]([O-])c1ccc(/C=N\N=P(c2ccccc2)(c2ccccc2)c2ccccc2)cc1
inactive: [1] -6.25% | [2] 3.25% | [3] 12.8% | [4] 1.9% | [5] -4.65% | [6] -3.85%

NC(=O)c1ncccc1C(=O)O
inactive: [1] -9.2% | [2] -9.65% | [3] -18.6% | [4] 2.3% | [5] -13.6% | [6] -12.2%

COc1ccc2c(c1)c(=O)c1ccccc1n2/C=C/C(=O)O
inactive: [1] -6% | [2] -14.8% | [3] -8.9% | [4] 3.75% | [5] -3.05% | [6] 2.25%

CC(=O)Nc1ccccc1C
inactive: [1] 11.9% | [2] -7.1% | [3] -0.55% | [4] -5.65% | [5] 5.2% | [6] 3.05%

O=c1[nH][nH]c(=O)c2nc3c(nc12)c1nc2c(=O)[nH][nH]c(=O)c2nc1c1nc2c(=O)[nH][nH]c(=O)c2nc31
inactive: [1] -1.6% | [2] 21.4% | [3] 21.1% | [4] -2.55% | [5] -11.1% | [6] 8.2%
